Compound activity from PubChem BioAssay.
This is a sample that favours compounds with a hit; in the whole collection about 1.2% have one here.
RGS4-Gao reg = human RGS4-Galphao interaction regulation | P09471 | Multiplexed bead flow cytometry, RGS4-Galphao binding; actives lie on both sides | binding response (% of control), % at 10 µM | actives 0.33% (n = 220,000) | AID 1415; in the data active = binding response below about 49% or above about 150%; inactive = in between;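 also: fluorescent Galphao activated with aluminum fluoride binding bead-coupled RGS4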
Target sequence (P09471 whole entry, looked up): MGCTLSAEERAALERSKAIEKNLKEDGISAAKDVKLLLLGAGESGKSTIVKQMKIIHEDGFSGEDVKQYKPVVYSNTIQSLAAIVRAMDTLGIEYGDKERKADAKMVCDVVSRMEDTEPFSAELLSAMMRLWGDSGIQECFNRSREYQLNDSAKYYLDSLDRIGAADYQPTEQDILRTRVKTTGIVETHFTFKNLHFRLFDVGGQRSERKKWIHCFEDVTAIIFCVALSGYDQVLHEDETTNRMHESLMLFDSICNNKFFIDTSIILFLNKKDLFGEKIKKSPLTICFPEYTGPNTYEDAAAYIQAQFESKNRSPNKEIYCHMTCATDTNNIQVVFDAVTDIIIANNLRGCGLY
RGS16-Gao HTS = RGS16-Galphao interaction regulator (human); O15492+P09471; bead-based flow cytometry RGS16-Galphao binding, fluorescence; actives lie on both sides; AID 1441; binding response (% of control), % at 10 µM; actives 0.38% (n = 220,000);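 also: Galphao activated by GDP with aluminum fluoride before binding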
Target sequence (O15492 whole entry, looked up): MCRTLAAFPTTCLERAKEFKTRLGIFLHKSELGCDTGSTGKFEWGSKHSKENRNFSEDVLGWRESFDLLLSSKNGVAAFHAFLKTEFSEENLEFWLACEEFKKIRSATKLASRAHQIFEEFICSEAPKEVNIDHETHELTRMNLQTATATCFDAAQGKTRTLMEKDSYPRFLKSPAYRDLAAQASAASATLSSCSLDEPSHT
Target sequence (P09471 whole entry, looked up): as the sequence (P09471 whole entry, looked up) above
GSH fluor = compound fluoresces at 488/530 nm on GSH beads; GSH beads flow cytometry, compound fluorescence 488/530 nm; active compounds read high; fluorescence (KMESF) at 10 µM; actives 0.25% (n = 190,000); in the data active = fluorescence above about 89;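 also: glutathione beads carrying GST-tagged Bcl family fusion proteins plus one bare bead set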
Avidin fluor = compound fluoresces at 488/530 nm on avidin beads. compound fluorescence 488/530 nm, flow cytometry; active compounds read high. fluorescence (KMESF) at 10 µM. actives 0.38% (n = 220,000). AID 1775; in the data active = fluorescence above about 47
RGS8-Gao reg = regulators of human RGS8-Galphao interaction; P09471; multiplexed bead flow cytometry, RGS8-Galphao binding; actives lie on both sides; response (percent of control binding), % at 10 µM; actives 0.34% (n = 220,000); in the data active = response below about 60% or above about 140%; inactive = in between;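 also: Galphao activated as the GDP aluminium fluoride complex binding bead-coupled RGS8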
RGS7-Gao reg = human RGS7-Galphao interaction regulation; P09471; AID 1439; Multiplexed bead flow cytometry, RGS7-Galphao binding; actives lie on both sides; binding response (% of control), % at 10 µM; actives 0.35% (n = 220,000); in the data active = binding response below about 49% or above about 150%; inconclusive = no clear call, values can overlap the other calls; inactive = in between;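 also: fluorescent Galphao held in activated GDP-AlF4 state binding bead-coupled RGS7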
RGS-Gao = regulators of human RGS4-Galphao interaction | shares compounds with RGS16-Gao HTS | multiplexed bead flow cytometry, RGS–Galpha-o binding | RGS4–Galpha-o binding response, % at 10 µM | actives 99% (n = 1,600) | AID 1504;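 also: fluorescently labeled Galpha-o bound to GDP with aluminium fluoride binding biotinylated RGS beads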
Biotin-avidin = counter-screen: compounds disrupting biotin binding to avidin beads; inhibition, % at 10 µM; shares compounds with RGS16-Gao HTS; 1,700 tested, under 10 active; streptavidin beads, fluorescein-biotin binding, flow cytometry;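 active = inhibition above 50%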;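 also: median green fluorescence of gated singlet beads compared with DMSO control wells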
RGS8-Gao single = RGS8-Galphao interaction regulation, single point confirmation; actives 3% (n = 1,700); shares compounds with RGS16-Gao HTS; binding response (% of control), % at 10 µM; bead-based flow cytometry RGS8-Galphao binding, fluorescence; actives lie on both sides; in the data active = binding response below about 72% or above about 130%; inactive = in between;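 also: Galphao activated as GDP AlF4 complex before binding bead RGS8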
RGS7-Gao single = confirmation of regulators of human RGS7-Galphao interaction; response (percent of control binding), % at 10 µM; actives 7.8% (n = 1,700); bead-based flow cytometry RGS7-Galphao binding; actives lie on both sides; shares compounds with RGS16-Gao HTS; in the data active = response below about 75% or above about 130%; inactive = in between;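 also: fluorescent Galphao activated with GDP and aluminum fluoride binding bead-coupled RGS7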
RGS16-Gao single = confirmation of regulators of human RGS16-Galphao interaction; shares compounds with RGS16-Gao HTS; bead-based flow cytometry, RGS16-Galphao binding; actives lie on both sides; response (% of control binding), % at 10 µM; actives 4% (n = 1,700); AID 1838; in the data active = response below about 74% or above about 130%; inactive = in between;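 also: Galphao activated as the GDP aluminium fluoride complex binding bead-coupled RGS16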
RGS4-Gao single = RGS4-Galphao interaction regulation, single point confirmation; shares compounds with RGS16-Gao HTS; RGS4-Galphao binding, multiplexed bead flow cytometry; actives lie on both sides; binding response (% of control), % at 10 µM; actives 4% (n = 1,700); AID 1840; in the data active = binding response below about 74% or above about 130%; inactive = in between
RGS19-Gao conf = confirmation of regulators of human RGS19-Galphao interaction | shares compounds with RGS16-Gao HTS | bead-based flow cytometry RGS19-Galphao binding; actives lie on both sides | response (percent of control binding), % at 10 µM | actives 5% (n = 1,700) | AID 1841; in the data active = response below about 50% or above about 160%; inactive = in between
Of the large screens only hits and unclear results are named; the others gave an inactive call (follow-up assays come after a bar, where shown); [ ] = remark or other dose. Unless noted, no rule for the calls is given here.

O=C1COc2ccc(C(=O)COC(=O)c3cnc(Cl)c(Cl)c3)cc2N1	RGS7-Gao reg inconclusive
Cc1oc(-c2ccc(Cl)cc2)nc1CSCC(=O)NCCCN1CCOCC1	RGS4-Gao reg 187[activator], RGS16-Gao HTS 228[activator], RGS7-Gao reg 164[activator] | Biotin-avidin inactive | RGS8-Gao single inactive | RGS7-Gao single inactive | RGS16-Gao single inactive | RGS4-Gao single inactive | RGS19-Gao conf inactive
O=C(CNC(=O)C1COc2ccccc2O1)N/N=C/c1ccc(O)cc1O (stereo unspecified)	RGS16-Gao HTS -1.7, RGS8-Gao reg 56 | RGS-Gao 62 | Biotin-avidin inactive | RGS8-Gao single inactive | RGS7-Gao single inactive | RGS16-Gao single inactive | RGS4-Gao single inactive | RGS19-Gao conf inactive
CCCCCCNC(=O)CCCCCNS(=O)(=O)c1ccc(OC)cc1	none
Cc1cc(C)cc(N(C(C)C(=O)NCc2ccc3c(c2)OCO3)S(C)(=O)=O)c1 (stereo unspecified)	none
COC(=O)Cn1nnc(N2CCOCC2)n1	RGS7-Gao reg inconclusive (no result: GSH fluor)
CCCCNC(=O)c1ccc(N2CCC3(CC2)OCCO3)c([N+](=O)[O-])c1	RGS16-Gao HTS 21 | RGS-Gao 94 | Biotin-avidin inactive | RGS8-Gao single inactive | RGS7-Gao single inactive | RGS16-Gao single inactive | RGS4-Gao single inactive | RGS19-Gao conf inactive
N#CC1=C2SCCN2C(=O)C(C#N)C12CCCCC2 (stereo unspecified)	RGS4-Gao reg -15, RGS16-Gao HTS -10, RGS8-Gao reg 13, RGS7-Gao reg -0.9 (no result: Avidin fluor) | Biotin-avidin inactive | RGS8-Gao single inactive | RGS7-Gao single inactive | RGS16-Gao single inactive | RGS4-Gao single inactive | RGS19-Gao conf inactive
O=C(O)C1C2C=CC(C2)C1C(=O)N1CCOCC1 (stereo unspecified)	none
Cc1ccc(NC(=O)CSc2nc(C)c(Cc3ccccc3)c(=O)[nH]2)cc1	RGS4-Gao reg 29.2, RGS16-Gao HTS 14.6, RGS8-Gao reg 17.4, RGS7-Gao reg 21.6 | Biotin-avidin inactive | RGS8-Gao single inactive | RGS7-Gao single inactive | RGS16-Gao single inactive | RGS4-Gao single inactive | RGS19-Gao conf inactive
Cn1c(=O)n(Cc2ccc(Cl)cc2)c(=O)c2c1nc1n2CCN1Cc1ccco1	none
O=C1CSC(=Nc2ccc(Cl)cc2)N1Cc1cccnc1	RGS4-Gao reg 5.3, RGS16-Gao HTS 19, RGS8-Gao reg 55, RGS7-Gao reg inconclusive (no result: GSH fluor) | Biotin-avidin inactive | RGS8-Gao single inactive | RGS7-Gao single inactive | RGS16-Gao single inactive | RGS4-Gao single inactive | RGS19-Gao conf inactive
COc1ccc(CCN=C(N)NS(=O)(=O)c2ccc(F)cc2)cc1	none
COCCn1c(N)c(Sc2ccccc2[N+](=O)[O-])c(=O)[nH]c1=O	RGS7-Gao reg inconclusive (no result: GSH fluor)
CCN1CC2=C(OC(N)=C(C#N)C2c2cccs2)/C(=C\c2cccs2)C1 (stereo unspecified)	none
CCOC(=O)/C(C#N)=N/Nc1ccccc1OC	RGS16-Gao HTS 19.8 | RGS-Gao 88.1 | Biotin-avidin inactive | RGS8-Gao single inactive | RGS7-Gao single inactive | RGS16-Gao single inactive | RGS4-Gao single inactive | RGS19-Gao conf inactive
O=C1CCCc2ccccc2N1Cc1ccc(F)cc1	RGS7-Gao reg 170[activator] | RGS-Gao 111 | Biotin-avidin inactive | RGS8-Gao single inactive | RGS7-Gao single inactive | RGS16-Gao single inactive | RGS4-Gao single inactive | RGS19-Gao conf inactive
Cc1ccc(Cn2nnc3c(=O)[nH]c(C4CCCN(S(=O)(=O)c5ccccc5)C4)nc32)cc1 (stereo unspecified)	RGS16-Gao HTS -107 | RGS-Gao 73 | Biotin-avidin inactive | RGS8-Gao single inactive | RGS7-Gao single inactive | RGS16-Gao single inactive | RGS4-Gao single inactive | RGS19-Gao conf inactive
O=C1c2ccccc2C(=O)N1CCCCN(C(=O)c1cc([N+](=O)[O-])cc([N+](=O)[O-])c1)c1ccc(Cl)cc1	RGS16-Gao HTS 16 | RGS-Gao 91 | Biotin-avidin inactive | RGS8-Gao single inactive | RGS7-Gao single inactive | RGS16-Gao single inactive | RGS4-Gao single inactive | RGS19-Gao conf inactive
CCN(CC)S(=O)(=O)c1cc(C(=O)Oc2cccc(-c3cnc4ccccc4n3)c2)ccc1Br	RGS4-Gao reg -30, RGS16-Gao HTS -29, RGS8-Gao reg 11, RGS7-Gao reg -8.5 | Biotin-avidin inactive | RGS8-Gao single inactive | RGS7-Gao single inactive | RGS16-Gao single inactive | RGS4-Gao single inactive | RGS19-Gao conf inactive
COc1ccc(Cl)cc1C(=O)NNC(=S)NC(=O)c1cc(-c2ccc(Cl)cc2)nc2ccccc12	RGS4-Gao reg 11.2, RGS16-Gao HTS 18.6, RGS8-Gao reg 37.0, RGS7-Gao reg 21.2
Cc1cccc(-c2nc(CSCC(=O)NCCCN3CCOCC3)c(C)o2)c1	none
CCCCC1=CC2=C(c3ccco3)C(=O)C(C)(OC(=O)c3ccc(OC)cc3)C(=O)C2=CN1c1ccccc1 (stereo unspecified)	RGS7-Gao reg inconclusive (no result: GSH fluor)
CCOC(=O)/C=C1\SCC(=O)N1CC(=O)Nc1ccc(C(C)C)cc1	RGS8-Gao reg 142[activator] | RGS-Gao 114 | Biotin-avidin inactive | RGS8-Gao single inactive | RGS7-Gao single inactive | RGS16-Gao single inactive | RGS4-Gao single inactive | RGS19-Gao conf inactive
CC(=O)OCCCNc1cc(Sc2nc3ccccc3s2)c2nonc2c1[N+](=O)[O-]	RGS16-Gao HTS 8.5, RGS8-Gao reg 51 | RGS-Gao 83 | Biotin-avidin inactive | RGS8-Gao single inactive | RGS7-Gao single inactive | RGS16-Gao single inactive | RGS4-Gao single inactive | RGS19-Gao conf 26
CCN(CC)C(=O)C(=O)c1cccn1-c1c(Cl)cccc1C#N	Avidin fluor 109, RGS7-Gao reg 158[activator] | RGS-Gao 112 | Biotin-avidin inactive | RGS8-Gao single inactive | RGS7-Gao single inactive | RGS16-Gao single inactive | RGS4-Gao single inactive | RGS19-Gao conf inactive
